19 molecules from PubChem BioAssay AID1117282 (The Scripps Research Institute Molecular Screening Center, 2014) can be followed below.

Some of the results follow. A number with no mark means an inactive call. Activity calls are given as the source filed them.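 How the source made its calls: active means mean inhibition across replicates above a set limit taken from the earlier primary screen (cut at about 11% in these data); inactive means the rest.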

What is called inhibition is the drop in the measured response relative to a control, in per cent.

This assay deals with RNA-editing ligase 1, mitochondrial (Trypanosoma brucei brucei) (UniProt P86926). Put plainly: T. brucei editing ligase REL1 blockade – biochemical, FRET fluorescence, triplicate, confirmation (AID 1117282).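 Further: 0% = REL1 with substrate and DMSO and 100% = REL1 plus control inhibitor NSC42067.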 Conditions: TbREL1 RNA ligation, at 9.66 µM, active compounds read high.
Chain of RNA-editing ligase 1, mitochondrial (Trypanosoma brucei brucei) (P86926 whole entry, looked up): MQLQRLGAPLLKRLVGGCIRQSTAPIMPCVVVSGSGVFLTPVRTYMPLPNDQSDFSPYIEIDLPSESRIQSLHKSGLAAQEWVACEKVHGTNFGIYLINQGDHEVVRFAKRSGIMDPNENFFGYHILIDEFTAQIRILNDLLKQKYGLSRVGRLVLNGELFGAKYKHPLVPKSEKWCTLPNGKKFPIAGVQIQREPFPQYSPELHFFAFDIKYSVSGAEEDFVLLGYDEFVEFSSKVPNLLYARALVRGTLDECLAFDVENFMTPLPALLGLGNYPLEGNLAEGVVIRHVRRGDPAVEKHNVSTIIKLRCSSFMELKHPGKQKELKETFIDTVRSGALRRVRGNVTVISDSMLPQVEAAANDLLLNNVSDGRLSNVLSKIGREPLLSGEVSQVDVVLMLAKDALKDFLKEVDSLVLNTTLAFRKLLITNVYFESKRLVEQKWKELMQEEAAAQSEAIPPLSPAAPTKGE
`COc1cc(/C=C/C(=O)n2cnc3ccccc32)cc(OC)c1OC`: the inhibition is 2.66%.
As for `O=C(NCc1ccccc1)[C@@H]1CSC2c3ccccc3C(=O)N21` (some centres undefined), the inhibition is 3.84%.
Next, `Cc1nnsc1C(=O)Nc1cccc(Cl)c1C`: 2.09%.
Next, `CC1(C)CC(N2CCN(C(c3ccccc3)c3ccccc3)CC2)=CC(=[N+]2CCCCC2)C1`: 16.7% (active); `O=C(Nc1cccc(F)c1)NC1CCCCCCC1`: 4.12%; `Nc1ccc2nc3c(=O)[nH]c(=S)[nH]c3nc2c1`: 14.2% (active).
The value for `COC(=O)C1=C(C)N(Cc2cccc(C(F)(F)F)c2)C(=NCc2cccc(C(F)(F)F)c2)NC1c1ccccc1C(F)(F)F` (centres undefined) was 19.9% (active).
For `CN1CCN(/N=C2/C(=O)Nc3ccc([N+](=O)[O-])cc32)CC1`, the inhibition was 3.63%.
`C=CCn1c(=S)[nH]c2scc(-c3ccco3)c2c1=O`: the inhibition is 13.8% (active).
The value for `CCCCCn1c(=O)[nH]c2cc(C(=O)NCCCN3CCCCC3C)ccc2c1=O` (centres undefined) was 7.94%; that for `CNc1nc(Nc2ccc(C)c(Cl)c2)nc(N)c1[N+](=O)[O-]` was 9.65%.
In the case of `COC(=O)C1=C(C)N(Cc2cccc(C(F)(F)F)c2)C(=NCc2ccccc2)NC1c1ccccc1C(F)(F)F` (centres undefined), the inhibition was 21.2% (active).
Next, `COc1cc(NC(=O)CCS(=O)(=O)c2ccc3c(c2)oc(=O)n3C)cc(OC)c1`: 2.33%; `O=C(Nc1nc(-c2ccco2)c(-c2ccco2)s1)c1ccco1`: 6.13%.
On to `COc1c(O)cc2oc(-c3ccc(O)c(O)c3)cc(=O)c2c1O`, for which the inhibition was 12.7% (active).
As to `CC(C)Cn1c(N)c(C(=O)NCc2cccs2)c2nc3ccccc3nc21`, the inhibition was 6.35%.
Next, `CC[C@@H](C)[C@@H]1CN([C@@H](C)CN2CCC[C@H]2CN2C(N)=NC[C@H]2C(C)C)C(=N)N1CCc1ccc(Cl)c(Cl)c1`: 13.3% (active).
Next, `COCc1c(N)c(C)nc(Cl)c1C#N`: 7.44%; `COc1ccc(C(C(=O)Nc2c(C)cccc2C)N2CCN(c3ccc(C)cc3)CC2)cc1` (centres undefined): -1.79%.
